Assay results from PubChem BioAssay AID720597 (Broad Institute, 2013).
Entries with a potency or affinity are not part of this list. Activity calls are given as the source filed them.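 How the source made its calls: active means fitted half-maximal dose no more than twice the top valid tested dose, for compounds that lower signal; inconclusive means fit invalid, or curve flat with activity between -70 and -30; inactive means potency past limit, curve flat within ±30, or signal increasing.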

biological target: NAD-dependent protein deacylase sirtuin-5, mitochondrial (Homo sapiens) (UniProt Q9NXA8); test: SIRT5 deacylase inhibitors, dose response, biochemical, fluorescence imaging, cherry-pick, set 6 (AID 720597); conditions: Purified SirT5, succinyl-peptide-AMC/trypsin fluorescence; series mostly up to 15 µM;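 further: lower AMC signal can also come from blocking the trypsin step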
Sequence (Q9NXA8 whole entry, looked up): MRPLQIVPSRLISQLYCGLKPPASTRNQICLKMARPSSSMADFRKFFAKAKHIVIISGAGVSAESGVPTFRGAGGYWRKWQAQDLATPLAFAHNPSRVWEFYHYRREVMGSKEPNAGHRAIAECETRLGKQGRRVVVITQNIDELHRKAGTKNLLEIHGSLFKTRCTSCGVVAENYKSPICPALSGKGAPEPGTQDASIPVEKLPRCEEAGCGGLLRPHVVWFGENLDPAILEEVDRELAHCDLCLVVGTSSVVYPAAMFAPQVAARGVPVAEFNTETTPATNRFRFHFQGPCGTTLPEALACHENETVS

outcome, inactive:
CNC[C@H]1Oc2ccc(NC(=O)Nc3ccc(F)cc3)cc2CC(=O)N([C@@H](C)CO)C[C@@H]1C
COc1ccc(S(=O)(=O)Nc2ccc3c(c2)C(=O)N([C@H](C)CO)C[C@@H](C)[C@H](CN(C)S(=O)(=O)c2ccccc2)OCCCC[C@@H](C)O3)cc1
C[C@@H]1CN([C@@H](C)CO)C(=O)Cc2cc(NC(=O)Nc3ccc(F)cc3)ccc2O[C@@H]1CN(C)C
C[C@@H]1CCCCO[C@H](CN(C)C(=O)Nc2ccc(F)cc2)[C@@H](C)CN([C@H](C)CO)C(=O)c2cc(NC(=O)Nc3ccc(F)cc3)ccc2O1
COc1ccc(S(=O)(=O)Nc2ccc3c(c2)CC(=O)N([C@H](C)CO)C[C@H](C)[C@@H](CN(C)CC2CCCCC2)O3)cc1
CCN1[C@@H]2c3ccc(-c4cccc(F)c4)c(=O)n3C[C@@H]2[C@@H](CO)[C@@H]1C(=O)N[C@H](C)c1ccccc1
C[C@H](O)C#Cc1ccc2c(c1)O[C@@H](CN(C)Cc1ccc(-c3ccccc3)cc1)[C@H](C)CN([C@H](C)CO)S2(=O)=O
C[C@H](CO)N1C[C@H](C)[C@H](CN(C)Cc2ccccc2)Oc2cc(/C=C/c3ccccc3)ccc2S1(=O)=O
COc1ccc(S(=O)(=O)N(C)C[C@@H]2OCCCC[C@H](C)Oc3ccc(NS(=O)(=O)c4ccc(C)cc4)cc3C(=O)N([C@H](C)CO)C[C@@H]2C)cc1
CO[C@H]1CN(C)C(=O)c2cccc(C#N)c2OC[C@H]2O[C@H](CC[C@@H]2OC)CCN(C)C(=O)[C@H]1C
C[C@H]1CN([C@@H](C)CO)S(=O)(=O)c2ccc(/C=C/c3ccccc3)cc2O[C@H]1CN(C)C(=O)c1ccc2c(c1)OCO2
C[C@H](CO)N1C[C@H](C)[C@@H](CN(C)Cc2ccc(C(F)(F)F)cc2)OCCCC[C@H](C)Oc2ccc(NS(=O)(=O)c3cccs3)cc2C1=O
C[C@H](CO)N1C[C@H](C)[C@@H](CN(C)Cc2ccncc2)Oc2ncc(C#CCN(C)C)cc2C1=O
C[C@@H]1CN([C@@H](C)CO)C(=O)Cc2cc(NS(=O)(=O)c3ccccc3)ccc2O[C@H]1CN(C)CC1CCCCC1
C[C@H](O)C#Cc1ccc2c(c1)O[C@H](CN(C)Cc1ccc(-c3ccccc3)cc1)[C@@H](C)CN([C@@H](C)CO)S2(=O)=O
CO[C@H]1CN(C)C(=O)c2cc(NC(=O)CC(F)(F)F)ccc2OC[C@@H](C)N(C(=O)C2CCCCC2)C[C@@H]1C
C[C@@H]1CN([C@@H](C)CO)C(=O)c2cccc(NC(=O)c3ccc(-c4nccs4)cc3)c2O[C@@H]1CN(C)Cc1ccc(C(F)(F)F)cc1
COCC#Cc1ccc2c(c1)O[C@@H](CN(C)CC1CCCC1)[C@H](C)CN([C@@H](C)CO)S2(=O)=O
C[C@H](CO)N1C[C@H](C)[C@@H](CN(C)Cc2ccc(Cl)c(Cl)c2)Oc2ccc(NS(=O)(=O)c3ccc(Cl)cc3)cc2CC1=O
Cn1cnc(S(=O)(=O)N[C@H]2CC[C@@H](CC(=O)Nc3ccccc3)O[C@@H]2CO)c1
C[C@@H]1CN([C@H](C)CO)S(=O)(=O)c2ccc(/C=C/c3ccccc3)cc2O[C@H]1CN(C)C(=O)NC1CCCCC1
COc1ccc(NC(=O)N(C)C[C@@H]2Oc3ccc(NS(=O)(=O)c4ccc(F)cc4)cc3C(=O)N([C@@H](C)CO)C[C@H]2C)cc1
C[C@H](CO)N1C[C@H](C)[C@@H](CN(C)Cc2ccc(Cl)c(Cl)c2)Oc2ccc(NC(=O)CCC(F)(F)F)cc2CC1=O
CN(C)C(=O)[C@@H]1[C@@H](CO)[C@@H]2Cn3c(ccc(-c4ccccc4)c3=O)[C@H]1N2CCc1ccccc1
C[C@@H]1CCCCO[C@H](CN(C)C(=O)Nc2ccc(C(F)(F)F)cc2)[C@H](C)CN([C@@H](C)CO)C(=O)c2cc(NS(=O)(=O)c3ccc(Cl)cc3)ccc2O1
COc1ccc(S(=O)(=O)N(C)C[C@@H]2OCCCC[C@H](C)Oc3ccc(NS(=O)(=O)c4ccc(C)cc4)cc3C(=O)N([C@@H](C)CO)C[C@@H]2C)cc1
COc1ccc(NC(=O)Nc2ccc3c(c2)C(=O)N([C@@H](C)CO)C[C@@H](C)[C@@H](CN(C)Cc2ccncc2)O3)cc1
COc1ccc(S(=O)(=O)N(C)C[C@H]2OCCCC[C@H](C)Oc3ccc(NS(=O)(=O)c4ccc(Cl)cc4)cc3C(=O)N([C@@H](C)CO)C[C@H]2C)cc1
C[C@@H]1CN([C@@H](C)CO)C(=O)c2cc(-c3cccnc3)cnc2O[C@H]1CN(C)C(=O)Nc1ccc2c(c1)OCO2
C[C@H]1CN([C@@H](C)CO)S(=O)(=O)c2ccc(C#Cc3ccc(F)cc3)cc2O[C@@H]1CN(C)C(=O)NC1CCCCC1
O=C(C[C@H]1CC[C@H](NC(=O)C2CCC2)[C@H](CO)O1)NCc1ccccc1Cl
O=C(c1ccc2c(c1)OCO2)N1CC(=O)N2[C@H](CO)[C@H](c3ccc(C#CCC4CCCC4)cc3)[C@@H]2C1
C[C@@H]1CCCCO[C@H](CN(C)C(=O)Nc2ccc(C(F)(F)F)cc2)[C@@H](C)CN([C@H](C)CO)C(=O)c2cc(NS(=O)(=O)c3ccc(Cl)cc3)ccc2O1
C[C@H](CO)N1C[C@H](C)[C@H](CN(C)S(=O)(=O)c2ccc(F)cc2)Oc2c(NC(=O)c3nc4ccccc4s3)cccc2C1=O
C[C@H]1CN([C@@H](C)CO)S(=O)(=O)c2ccc(C#Cc3ccc(F)cc3)cc2O[C@H]1CN(C)C(=O)NC1CCCCC1
C[C@@H]1CN([C@@H](C)CO)C(=O)Cc2cc(NC(=O)Nc3ccc4c(c3)OCO4)ccc2O[C@@H]1CN(C)CC1CCCCC1
C[C@@H]1CN([C@@H](C)CO)S(=O)(=O)c2ccc(/C=C/c3ccccc3)cc2O[C@@H]1CN(C)C(=O)NC1CCCCC1
C[C@@H]1CN([C@H](C)CO)S(=O)(=O)c2ccc(C#Cc3ccccn3)cc2O[C@@H]1CN(C)Cc1cccc(F)c1
C[C@H]1CN([C@@H](C)CO)C(=O)c2c(c3ccccc3n2C)-c2ccccc2CO[C@H]1CN(C)Cc1cccc2c1OCCCO2
